Experimental data: PubChem BioAssay (NCI)
This is part of a sample that, as a whole, favours compounds with a hit. Of some 79,000 tested, about 15% had one in any assay. Active and inactive are the calls of the source. No stated cut-off is given here; in the data, active means growth inhibition above about 70%; inactive means the rest.

Key:
[1] = NCI Yeast Anticancer Drug Screen. Data for the rad50 strain (AID 155);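 further: 0% = growth of vehicle-only cultures of the same strain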; details: S. cerevisiae rad50 strain growth inhibition; at 50.0 µM; active compounds read high
In short: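 Yeast carrying a defined DNA repair defect were exposed to test compounds, and growth was compared with vehicle-treated controls to give percent inhibition.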

[2] = NCI Yeast Anticancer Drug Screen. Data for the mec2-1 strain (AID 157); details: S. cerevisiae mec2-1 strain, at 50.0 µM, active compounds read high
In short: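 Yeast mec2-1 mutant treated with compound. Readout: growth inhibition vs vehicle controls.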

[3] = NCI Yeast Anticancer Drug Screen. Data for the sgs1 mgt1 strain (AID 161);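 further: 0% = growth of cultures given vehicle only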; details: S. cerevisiae sgs1 mgt1 strain, at 50.0 µM, active compounds read high
In short: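 Read-out: growth inhibition vs vehicle controls. Cells: mutant yeast strain deficient in DNA damage repair.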

[4] = NCI Yeast Anticancer Drug Screen. Data for the cln2 rad14 strain (AID 165);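 further: 0% = growth equal to vehicle treated cultures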; details: S. cerevisiae cln2 rad14 strain, at 50.0 µM, active compounds read high
In short: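 cln2 rad14 yeast strain; compound exposure; growth inhibition read vs vehicle controls.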

[5] = NCI Yeast Anticancer Drug Screen. Data for the bub3 strain (AID 167); details: S. cerevisiae bub3 mutant strain, at 50.0 µM, active compounds read high
In short: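 Compounds were applied to a genetically altered yeast strain carrying a cell-cycle control defect. Growth inhibition was scored against vehicle-treated controls.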

[6] = NCI Yeast Anticancer Drug Screen. Data for the mlh1 rad18 strain (AID 175); details: S. cerevisiae mlh1 rad18 strain growth inhibition; at 50.0 µM; active compounds read high
In short: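 Yeast w/ defined DNA-repair lesions; compound exposure; growth vs vehicle controls → % inhibition.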

Measured: growth inhibition

COc1cccc2c1OCC1Cc3ccccc3OC21 (stereo unspecified)
active: [1] 72.2% | [3] 85.7% | [4] 72.2% | [6] 95.7%
inactive: [2] 45% | [5] 51.8%

c1ccc(P(CCCP(c2ccccc2)c2ccccc2)c2ccccc2)cc1
inactive: [1] -15.7% | [2] 21.4% | [3] -24.6% | [4] 38.4% | [5] -0.05% | [6] -15.8%

OC(C1CCCCC1)(C1CCC2(CCCCC2)CC1)C1CCCC2CCCCC21 (stereo unspecified)
inactive: [1] 29.9% | [2] 5% | [3] 30.9% | [4] 21.5% | [5] 1.35% | [6] 20.1%

C[C@]12CC[C@@H]3c4ccc(OS(C)(=O)=O)cc4CC[C@H]3[C@@H]1CC[C@@H]2OS(C)(=O)=O
inactive: [1] 30.6% | [2] -0.5% | [3] 22.8% | [4] 22.1% | [5] 10.8% | [6] 9.9%

O=C(O)CN1CCN(CC(=O)O)CCN(CC(=O)O)CCN(CC(=O)O)CC1
inactive: [1] -7.95% | [2] -0.55% | [3] 2.9% | [4] -17.6% | [5] 20.4% | [6] 21.6%

COc1ccc(N=Cc2ccc(N(CCC#N)S(=O)(=O)c3ccccc3)cc2)cc1
inactive: [1] 0.2% | [2] -13.3% | [3] 2.05% | [4] 11.2% | [5] 9.25% | [6] -3.15%

C1=Nc2ccccc2/C1=C/c1c[nH]c2ccccc12
inactive: [1] 11.2% | [2] -10.1% | [3] 5.2% | [4] 17.9% | [5] 1.05% | [6] 17.9%

Cc1cnc2[nH]c(-c3ccccc3)cc(=O)c2c1
inactive: [1] -6.7% | [2] -12.6% | [3] -0.9% | [4] -23.2% | [5] -8.25% | [6] -48.5%

O=C(N/N=C/c1cccc(F)c1)c1ccncc1
inactive: [1] 8.4% | [2] 1% | [3] -2.05% | [4] -23.9% | [5] -0.35% | [6] 8.35%

COc1ccc2c(c1)[n+]([O-])c(/C(C)=N/NC(=O)c1ccccc1O)c(C)[n+]2[O-]
inactive: [1] 16.2% | [2] -3.9% | [3] 9.45% | [4] -106% | [5] -3.35% | [6] 0.7%

O/N=C/c1cc2c(cc1Br)OCO2
inactive: [1] -4.2% | [2] -9.9% | [3] -18.9% | [4] -9.75% | [5] -16.9% | [6] -17.6%

CC(C)(C)OC(=O)N1CC(C)(C)N2C(=O)C3(CCCO3)C12 (stereo unspecified)
inactive: [1] -4.3% | [2] -9.85% | [3] -7.15% | [4] -0.4% | [5] -16.6% | [6] 5.65%

O=C(NC(O)(C(F)(F)F)C(F)(F)F)c1ccccc1
inactive: [1] -5.35% | [2] 6.85% | [3] 10.7% | [4] 0.9% | [5] -7.05% | [6] -6.95%

CCCCCCCI
inactive: [1] -8.9% | [2] 20.9% | [3] 6.9% | [4] -21.6% | [5] 1.65% | [6] 23.8%

O=C(O)CCN1C(=S)CSC1=S
inactive: [1] -5.35% | [2] -18.4% | [3] -38.5% | [4] 8.9% | [5] -33.9% | [6] -24.2%

CCC(=O)CCc1ccc2ccccc2c1
inactive: [1] 22.2% | [2] 15.7% | [3] 10.9% | [4] -16.9% | [5] 23.5% | [6] 24.2%

CC(=O)OCC1OC(n2nc(/C=C/c3ccccc3)c(=O)n(-c3ccccc3)c2=S)C(OC(C)=O)C(OC(C)=O)C1OC(C)=O (stereo unspecified)
inactive: [1] 0.1% | [2] 20.6% | [3] 8.85% | [4] -10.3% | [5] -0.45% | [6] 31.9%

COC(=O)c1cc2c(cc1CC(Cc1ccc3c(c1)CCC3)C(=O)OC)CCC2 (stereo unspecified)
inactive: [1] 27.9% | [2] 1.25% | [3] -21.6% | [4] -34.1% | [5] 3.95% | [6] -4.65%

CC[n+]1ccc(C#N)cc1
inactive: [1] 19.9% | [2] -3.25% | [3] 7.85% | [4] 7.9% | [5] 2.6% | [6] 16.9%

CC(=O)CC(=O)Nc1ccc(-c2ccccc2)cc1
inactive: [1] 19.7% | [2] 3.95% | [3] 18.1% | [4] -16.2% | [5] -6.9% | [6] -0.35%

CCCCNC(=S)N/N=C/c1ccc(OC)cc1
inactive: [1] -10.8% | [2] 1.55% | [3] -1.3% | [4] -41% | [5] -1.85% | [6] -6.45%

COc1ccc(OC)c(NC(C)=O)c1
inactive: [1] -30.4% | [2] -12.2% | [3] -16.3% | [4] -3.05% | [5] -24.4% | [6] -8.55%

CC(=O)C(C)O (stereo unspecified)
inactive: [1] -27.8% | [2] -18.8% | [3] -15.2% | [4] -0.95% | [5] -21.4% | [6] -21.1%

COC(=O)C1=CC2C(C1)C1CC2C(OC(C)=O)C1N(C)C (stereo unspecified)
inactive: [1] 15.8% | [2] 6% | [3] -0.55% | [4] -31.8% | [5] 6.35% | [6] 17.4%

C/C(=N\NC(=S)NCCCCNC(=S)N/N=C(\C)c1ccccn1)c1ccccc1
inactive: [1] -4.15% | [2] 36.1% | [3] 14.7% | [4] 3.65% | [5] 38.4% | [6] 13.9%

CCCCCCCCCCCCOP(=O)(O)OCC(N)C(=O)O (stereo unspecified)
inactive: [1] 10.7% | [2] 9.2% | [3] -11.4% | [4] -39.8% | [5] -18% | [6] -19.3%

CCS(=O)c1ncc2cnccn12 (stereo unspecified)
inactive: [1] 2.35% | [2] 1.3% | [3] 15.4% | [4] -17.8% | [5] 8.3% | [6] -18.8%

Cc1ccc(OCC2OC(n3cnc4nc(Nc5ccc(Cl)c(Cl)c5)nc(Cl)c43)CC2Oc2ccc(C)cc2)cc1 (stereo unspecified)
inactive: [1] 6.9% | [2] 10.8% | [3] -40.2% | [4] 14.1% | [5] -20.3% | [6] -33%

O=c1oc2ccccc2cc1-n1nnc2ccccc21
inactive: [1] -2.65% | [2] 11.1% | [3] 18.9% | [4] 2% | [5] 16.1% | [6] 21%

COC(=O)c1c([N+](=O)[O-])ncn1C1CC(OC(C)=O)C(COC(C)=O)O1 (stereo unspecified)
inactive: [1] 15.2% | [2] -4.9% | [3] -1.9% | [4] -30.8% | [5] -17.7% | [6] 5.25%

CCC(=O)N(O)C(C)(C)C
inactive: [1] 10.8% | [2] 0.65% | [3] 14.7% | [4] 7.55% | [5] 7.2% | [6] 22.1%

COc1c(CCl)cc(-c2sc3ccccc3c(=O)c2CCl)cc1CCl
inactive: [1] -7.25% | [2] -7.3% | [3] 1.1% | [4] 2.85% | [5] -1.8% | [6] 1.85%

O=C(NN=C1CCCCC1)NN=C1CCCCC1
inactive: [1] -40.2% | [2] -10.8% | [3] -29.2% | [4] -2.4% | [5] -6.55% | [6] -0.4%

CCNc1nc(Cl)nc(C(Cl)(Cl)Cl)c1Cl (tested in a mixture with another compound)
active: [1] 96.6% | [2] 95.1% | [3] 97.8% | [4] 74.6% | [5] 71% | [6] 95.5%

CN(C)N=Nc1c(Cl)cccc1Cl
inactive: [1] 3.35% | [2] 26.7% | [3] -6.6% | [4] -13% | [5] 2.35% | [6] 7.75%

COc1ccccc1NC(=O)CC(=O)N1N=C(C)C(N=Nc2ccc(S(N)(=O)=O)cc2)C1=O (stereo unspecified)
inactive: [1] 13.3% | [2] -1.65% | [3] -8.2% | [4] 12.8% | [5] 11% | [6] 11.3%

Cc1cc(OC(=O)c2ccc(N)cc2)ccc1C1=NCC(C)S1 (stereo unspecified)
inactive: [1] 39% | [2] 20% | [3] 38% | [4] -3.05% | [5] 8.3% | [6] 0.1%

C/C(=N/OC1=CC(=O)CC(C)(C)C1)c1ccccc1
inactive: [1] 1.8% | [2] 0.8% | [3] 0.3% | [4] -52.9% | [5] 24.1% | [6] 0.6%

CCC(C)(O)c1cn(-c2cccc(S(=O)(=O)O)c2)nn1 (stereo unspecified)
inactive: [1] -9.3% | [2] -10.2% | [3] -8.05% | [4] 5.95% | [5] -8.65% | [6] -8.35%

Oc1ccc2ccccc2c1
inactive: [1] -10.3% | [2] -27.8% | [3] -14.8% | [4] -21.4% | [5] -16.4% | [6] 20.9%

O=C(O)CNC(=O)Cc1ccccc1
inactive: [1] -29.8% | [2] -12.6% | [3] -1.1% | [4] 10.2% | [5] -38.6% | [6] -7.3%
